# Assays:
# Assay in all cases: PBM binding z-score (relative to random genomic background probes); higher = stronger binding; sequences stand for … in GC…GCGATTGACAGCGTAGAATGAAGG
# [1] = tested on: PPARg:RXRa DBDmut IVT, anti-RXR (DBD mutation: RXRa K156A/R161A, NR concentration 270 nM, RXRa partner concentration 90 nM)
# Method in brief: (§1)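 The probes on custom Agilent 4×180K protein-binding microarrays were double-stranded, with 34-nt variable regions bearing direct-repeat seeds, single-nucleotide variants, half-site ablations and random human genomic background sequences. Incubation lasted 1 h with ligand-free nuclear receptor dimers in PBS pH 7.4, 2% milk, 0.02% Triton X-100, 1 mM DTT, 0.2 mg/mL BSA and 0.4 mg/ml salmon testes DNA. Antibodies against each partner (one per run) detected bound dimers, and fluorescence scans were regression-normalized. Binding z-scores take the random background probes as reference.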
# [2] = tested on: PPARg:RXRa IVT, anti-PPARg (NR concentration 270 nM, RXRa partner concentration 90 nM)
# Method in brief: as §1
# [3] = tested on: PPARg DBDmut:RXRa IVT, anti-PPARg (DBD mutation: PPARg1 K132A/R137A, NR concentration 270 nM, RXRa partner concentration 90 nM)
# Method in brief: as §1
# [4] = tested on: PPARg DBDmut IVT, anti-PPARg (DBD mutation: PPARg1 K132A/R137A, NR concentration 270 nM)
# Method in brief: as §1
# [5] = tested on: PPARg homodimer (NR concentration 180 nM)
# Method in brief: as §1
# [6] = tested on: PXR:RXRa (NR concentration 270 nM, RXRa partner concentration 90 nM)
# Method in brief: as §1
# [7] = tested on: PXR homodimer (NR concentration 270 nM)
# Method in brief: as §1
# [8] = tested on: RARa:RXR (NR concentration 270 nM, RXRa partner concentration 90 nM)
# Method in brief: as §1
# [9] = tested on: RARa homodimer (NR concentration 270 nM)
# Method in brief: as §1
# [10] = tested on: RARb:RXRa (NR concentration 270 nM, RXRa partner concentration 90 nM)
# Method in brief: as §1
Sequence,PBM binding z-score [1],PBM binding z-score [2],PBM binding z-score [3],PBM binding z-score [4],PBM binding z-score [5],PBM binding z-score [6],PBM binding z-score [7],PBM binding z-score [8],PBM binding z-score [9],PBM binding z-score [10]
GGAGCGAGGGCAAGTTGATAGCAGAGTTTGATGG,0.723,0.346,-0.895,-0.911,0.261,0.533,0.345,0.395,-0.343,2.56
CGAACGAGGGCATGAGTTGATAGCCAATGCCGAT,3.14,2.29,0.281,-0.251,0.292,0.342,-0.25,0.497,-0.133,2.01
TCTATTAGGTGAAGGGCAACCGACGAGTCCGTTT,5.49,4.75,1.19,0.901,1.58,0.47,0.805,0.687,0.733,2
TCTGCTAGGTCAACGACGGTCAGCTAATCTGCTA,3.89,3.94,0.0425,0.346,0.772,2.08,-0.714,2.4,-1.12,4.13
CCTTACGGGTCACTCCAGGTTATAGCGTCGGAGT,2.49,3.79,0.79,-0.822,2.29,5.1,0.516,4.18,0.581,3.74
GGAACGAAGGCAAAGTTGATAGCATCTGTCGACG,-0.211,0.452,-0.0938,0.0461,-0.879,-0.707,-0.569,-0.458,-0.886,-0.337
CGTCCAAGGTCATAGGAGGTCAGTGACGACAGAT,3.6,4.57,0.237,0.133,5.09,6.69,4.69,6.08,2.29,5.44
CAAACTAGGTCGCAGAGGTCAAAGTCCGTGCGTA,6.57,7.05,2.76,1.62,3.69,6.55,7.19,7.01,1.48,4.5
AGTCAAAGTTCACTAGGTAACGTATGATTCAGCT,2.65,4.66,1.13,1.39,2.15,3.83,2.69,2.93,1.04,4.76
CGAACTAGGTCATCGACAGGACAGTGAATAGTAA,8.14,8.42,4.29,4.27,2.79,1.76,0.984,2.53,2.3,3.88
CCGACTGGGGCGGAAAGGTTACCATACCATCCGG,-0.0321,0.59,-0.91,-0.926,0.423,1.17,-0.39,1.96,-0.133,1.43
TCTTGTAGATCAATAGAGGTTAAGAATGTGCGCT,2,1.37,0.489,0.485,0.502,1.65,0.282,1.86,0.562,0.764
ATCTCTAGGTAAGACTGAGTTCAGTGAAGAACGC,1.52,1.3,0.582,0.923,0.874,2.66,3.46,0.632,0.634,0.692
TGTCAAAGTTCAAAGGTACCGTAAGTATCCACAC,0.615,4.3,1.2,0.655,1.97,5.17,3.76,4.94,0.937,4.89
CATAGCAGGCCAATCTGGGTCACTCAAGGCTTGA,4.39,5.66,-0.292,-0.125,0.261,1.03,-0.436,1.25,-0.301,1.65
CATCCAAGGTCAAGGTCAGTGAAAGAGACTCGAA,3.78,5.22,1.93,0.636,4.53,4.84,1.77,5.12,1.98,5.77
ACTAGCAGGCCCAGGGTCACTCAAGATTAGTCCG,-0.868,0.714,-0.322,-0.342,0.073,2.4,0.0496,2.75,-0.377,2.27
GTAACGAGGGCAAAGTTGATAGCATCTGTCGACG,4.16,4.69,0.947,0.296,0.574,1.36,0.402,1.77,0.268,2.36
TCTTGTAGATCAACATGAGGTTAAGAAAGATCGA,1.66,1.07,1.29,1.12,-0.107,1.22,-0.155,1.53,0.226,0.619
CAAACTAGGTCACGAAGGGTCAAAGTCGAATGAC,8.44,9.09,5.43,4.14,6.07,6.48,1,7.14,2.56,5.29
AATACACGGTCACTAGGCCAGAGTAGGTACGAAT,2.08,3.87,1.22,1.13,0.988,0.0441,-0.0687,0.462,0.429,2.77
TCGAGTAGGTTACAAATGGGGCATTCAGCTTTCT,3.56,3.01,0.207,-0.201,0.131,0.0276,-0.499,0.475,0.267,0.54
CAAACTAGGTCACCGGAAGGTCAAAGTACGCATG,8.79,8.9,4.79,1.89,9.62,6.54,1.85,8.16,4.07,5.38
CGAACTAGCTCATCCAGGACAGTGAATACATTGA,0.221,-0.126,-0.227,0.607,0.205,-0.344,0.167,-0.0855,-0.0939,-0.208
TCGAGTAGGTTTGGGGCATTCAGAATGGCGTCGA,0.667,-0.179,-0.869,-0.587,-0.00492,-0.143,-0.414,-0.156,-0.479,-0.00663

Sequence,PBM binding z-score [1],PBM binding z-score [2],PBM binding z-score [3],PBM binding z-score [4],PBM binding z-score [5],PBM binding z-score [6],PBM binding z-score [7],PBM binding z-score [8],PBM binding z-score [9],PBM binding z-score [10]
CGAACTAGGTCAAGGGCAGTGAATCTCCGCACGC,7.67,8.29,1.07,0.971,1.46,1.14,-0.131,1.86,-0.096,4.13
TCTTGTTGGTCACGGAGGTCACACACGACGGGTA,2.92,4.57,2.15,2.59,4.65,5,2.43,5.34,3.1,4.17
TCTGCTAGGTCTGTTGGTCAGCTAACGAGCTGCC,0.324,0.208,0.17,0.0841,-1.76,-0.467,-0.379,-0.461,-1.79,0.107
ATCGAAAGGTCCTGAGGTGAGTATACAGAAAGGC,-0.172,0.777,0.834,0.602,0.413,0.102,-0.0977,0.895,0.0282,1.12
CCATACAGGTGAGAAGGTAACTCAGCCTCGATTA,2.08,1.63,0.397,0.148,0.629,0.166,0.14,0.725,1.02,0.628
GCGACTGGGGCAAAGCAGGTTACTATAAGGTTGG,4.62,3.88,0.068,-0.036,0.617,0.375,-0.473,0.949,-0.471,0.879
TATACAGGGTCAAAGGCCAGAGTACGAATGTCGA,2.36,5.11,2.18,1.49,2.55,4.55,0.583,5.75,0.928,4.5
CCGGCTGGGGCATAAGGTTACCATAAGCCAGCCC,-0.781,0.196,-2.71,-2.08,1.02,0.131,-0.484,1.23,-0.82,1.62
TGTGCTAGGTCAACGATGGTCAGCTAATCTGCTA,2.94,4.09,0.203,0.0393,1.1,1.4,-0.379,1.85,-0.241,4.15
CTGGAAAGGTCGTGCTCAGGTGAGTATACCAAAC,0.634,1.35,-0.0196,0.149,1.33,3.07,-0.203,4.31,-0.374,3.59
ACAATGAGGTTATTAAGATCAGGGAATTGCGGTC,2.08,2.07,1.27,1.25,0.869,1.58,1.15,1.49,1.12,1.74
CCAACTAGGTCAAGGTCAAAGTCGGTTTGTGCCA,8.26,8.03,1.26,1.36,4.31,5.31,2.55,5.24,3.41,5.3
ACTATTAGTAGACTTAGGGCAACCGATACGACGC,0.187,0.601,0.838,1.02,0.603,0.0648,0.218,0.0539,0.917,0.609
TAGGCTAGGTCATTGGGCCAGTATAGTACGCATC,2.74,3.99,0.305,0.421,1.41,1.32,-0.0794,1.9,0.178,3.79
CGAAATAGGTCAGAACAGGACAGTGAAGGATGAT,6.51,6.4,1.62,1.69,1.47,1.69,0.395,1.87,1.05,3.71
GCTAGCAGGCCTTTTGGGTCACTCAATGACGGGC,0.302,0.843,-1.25,-1.51,-0.592,0.137,-0.69,0.937,-0.611,1.06
ATACCAAGGTGATCGTTAGGTCGTTGATACTAAC,0.451,1.04,0.332,1.27,0.52,0.494,0.467,1.25,0.0968,0.816
CCTTACGGGTCACTTCAGGTTATAGCATCGGAGT,3.08,3.1,0.834,0.414,1.97,5.04,0.776,3.67,1,3.57
TCGAGTAGGTTACCCATGGGGCATTCAGCTTTCT,2.81,2.66,-0.222,-0.778,-0.0262,0.0585,-0.728,0.457,-0.95,0.891
TAGAGTAGGTTAGTCGGGGCATTCAGCCAACATA,3.08,3.62,0.961,1.55,1.27,0.576,0.756,0.643,1.35,1.1
CCTACTGGGCCACGAAAGGTCATTGATTCAGTGA,5.99,5.95,0.883,-0.339,4.26,5.45,2.06,5.9,1.7,4
ATCGAGAGGTCGAAGGTGAGTATACCCACCCGAA,-0.545,1.62,0.516,0.104,0.129,2.42,-0.494,3.29,-0.646,2.8
AGACCGAGGGCAATGAGTTGATAGCACGGGTGGC,0.184,0.251,-0.826,-1.67,-1.05,1.23,5.21,-0.109,-0.589,1.79
TCATATAGGTAAAGGTGAGAGTCGAACGATATGA,4.15,4,1.24,1.62,0.906,0.649,0.0264,1.29,0.387,1.69

# From the supplement of paper PMC6555819
